# Reference: PubChem BioAssay
# Measured potencies and affinities stand elsewhere. Results filed as inconclusive are left out. A number with no mark means an inactive call.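 How the source made its calls, unless noted: active means fitted half-maximal concentration for viability loss no higher than twice the top valid dose, in every repeat run; inconclusive means repeat runs disagree, flat partial loss, or poor curve fit; inactive means the rest.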
# Assay: RMG-1 ovarian cancer cell viability loss – cherry-pick, dose response (AID 687029;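 active means signal drop whose fitted half-maximal concentration is at most twice the top valid dose, in every test run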;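 further: cells exposed to compound for 96 hours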)
# Conditions: RMG-1 viability, CellTiterGlo ATP luminescence, 96 h; series mostly up to 35 µM; activity change, negative = inhibition: at the top concentration
row,SMILES,"activity change, negative = inhibition"
1,CC(=O)c1cccc(-c2csc3ncnc(Sc4nnnn4C)c23)c1,36.3%
2,CCCCn1nc(C(=O)Nc2cc(C(F)(F)F)ccc2N2CCOCC2)ccc1=O,19.3%
3,C=CC[C@H](CC(=O)N(CCO)Cc1ccccc1)C(=O)N[C@@H](COC(=O)[C@H](CC=C)CC(=O)OC(C)(C)C)Cc1c[nH]c2ccccc12,10.4%

# Assay: IOSE-T80 viability loss, PAX8-independent line – cell-based, cherry-pick, selectivity assay for PAX8 inhibitor project, dose response (AID 687032);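 further: cells exposed to compound for 96 h before reading; 0% = neutral control wells and -100% = 2 µM mitoxantrone kill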
# Conditions: CellTiterGlo ATP luminescence, 96 h; series mostly up to 35 µM; activity change, negative = viability loss: at the top concentration
row,SMILES,"activity change, negative = viability loss"
1,CCCCn1cnc2c(c(-c3ccccc3)c(-c3ccccc3)n2Cc2ccco2)c1=N,24.8%
2,O=C(N/N=C/c1ccc(O)cc1)c1[nH]c2ccc(Br)cc2c1-c1ccccc1,15.9%
3,COC(=O)[C@@H]1Cc2c([nH]c3ccccc23)C(C)(C)N1C(=O)CCl,5.84%
4,O=C(CCl)N=c1sccn1Cc1ccccc1Cl,-2.97%
5,COc1cccc(/C=N/NC(=O)c2ccc(N3CCCC3=O)cc2)c1,0.174%
6,Cc1ccc(S(=O)(=O)c2nc(S(=O)(=O)c3ccccc3)sc2N2CCN(C)CC2)cc1,5.73%
7,C[C@H]1CCCCO[C@@H](CN(C)Cc2ccc(C(F)(F)F)cc2)[C@@H](C)CN([C@@H](C)CO)C(=O)c2cc(NS(=O)(=O)c3ccc(Cl)cc3)ccc2O1,15.7%
8,N#Cc1ccc(NC(=O)COC(=O)C2CCC2)cc1,4.28%
9,O=C(Nc1ccc(F)cc1)c1nc(S(=O)(=O)Cc2ccccc2)ncc1Cl,5.74%
10,CC(C)=CCC/C(C)=C/CNC(=O)C[C@H]1C[C@H](C(=O)N2CCOCC2)[C@@]2(C)c3[nH]c4ccc(Cl)cc4c3CCN2C1=O,5.42%
11,Cc1ccc(C)c(N2CCN(C(=O)CCCCCn3c(=S)[nH]c4ccc(N5CCOCC5)cc4c3=O)CC2)c1,17.3%
12,COc1ccc(-c2ccc3c(c2)[C@H]2[C@H](CCN2S(=O)(=O)c2ccc(OC)cc2)[C@H](CO)N3C)cc1,7.26% [at 30 µM]
13,COc1ccc(C#Cc2ccc([C@@H]3[C@H](CO)N4CCCCN(C(=O)Nc5cccc(F)c5)C[C@@H]34)cc2)cc1,15.4%
14,Oc1ccc(C[C@H]2CNC(=S)N2CC2CCCN2C[C@H](Cc2ccccc2)N2C[C@H](Cc3ccc(O)cc3)N(CCc3ccccc3)C2=S)cc1 (stereo not given in full),2.9%
15,Oc1ccc(/C=N\Nc2cc(N3CCOCC3)nc(N3CCOCC3)n2)c(O)c1,8.97%
16,O=C(Nc1ccc(Cl)cc1)Nc1ccc(N2CCCC2)c(S(=O)(=O)Nc2ccccc2Cl)c1,9.46%

row,SMILES,"activity change, negative = viability loss"
1,C[C@H](CO)N1C[C@H](C)[C@@H](CN(C)Cc2ccncc2)Oc2ccc(NC(=O)Nc3ccc(C(F)(F)F)cc3)cc2CC1=O,10.3%
2,O=C(C[C@@H]1C[C@H]2c3cc(NS(=O)(=O)c4ccc(F)cc4)ccc3O[C@H]2[C@@H](CO)O1)NCc1ccc(Oc2ccccc2)cc1,13.8%
3,FC(F)(F)c1nnc2c(Sc3ccc(Cl)cc3)nc3ccccc3n12,6.61%
4,C[C@@H]1CCCCO[C@@H](CN(C)Cc2ccc3c(c2)OCO3)[C@H](C)CN([C@@H](C)CO)C(=O)c2cc(NC(=O)Nc3ccc(C(F)(F)F)cc3)ccc2O1,10.9%
5,CN(C)N=Nc1nc[nH]c1C(N)=O,5.96%
6,COC(C(=O)C(O)C(C)O)C1Cc2cc3cc(OC4CC(OC5CC(O)C(O)C(C)O5)C(O)C(C)O4)c(C)c(O)c3c(O)c2C(=O)C1OC1CC(OC2CC(OC3CC(O)C(OC)C(C)O3)C(O)C(C)O2)C(O)C(C)O1 (stereo not given),6.31%
7,O=C(NCC1CCCO1)C(=Cc1cccc([N+](=O)[O-])c1)C(=O)NCC1CCCO1 (stereo not given),0.354%
8,Cc1ccc(S(=O)(=O)CCC(=O)c2ccc(O)cc2O)cc1,8.26%
9,O=C(Nc1nc(-c2cccs2)c(-c2cccs2)s1)C1(c2ccccc2)CC1,3.63%
10,Cc1cccc(NC(=O)CC23CC4CC(C2)CC(n2nnc(C)n2)(C4)C3)c1,-2.11%
11,Cc1ccc(S(=O)(=O)Nc2ccc3c(c2)C(=O)N([C@H](C)CO)C[C@H](C)[C@@H](CN(C)S(=O)(=O)c2ccc(C)cc2)OCCCC[C@H](C)O3)cc1,18.5%
12,CCCCNC(=O)C(Sc1ccccc1)c1ccccc1 (stereo not given),3.21%
13,O=C1/C(=C\c2ccc(Cl)c(Cl)c2)CN(C(=O)CCN2CCOCC2)C/C1=C/c1ccc(Cl)c(Cl)c1,12.6%
14,COc1cccc(N(C(=O)c2ccco2)c2nc(-c3sc(NC(=O)c4ccco4)nc3C)cs2)c1,10.1%
15,C[C@H](CO)N1C[C@H](C)[C@H](CN(C)S(=O)(=O)c2cccc(F)c2)OCc2ccccc2-c2c(n(C)c3ccccc23)C1=O,8.99%
16,CCOC(=O)Nc1ccc2c(c1)N(C(=O)CCCl)c1ccccc1[S@]2=O,3.41%
